Data taken from PubChem BioAssay (NCI).
About 79,000 compounds went through this panel and 15% of them were active in at least one assay; those are over-represented in the sample as a whole. A number with no mark means an inactive call. Activity calls are given as the source filed them. Cut-off read from the data, not from the text of the source: active = growth inhibition above about 70%; inactive = the rest.

Experiments:
[1] = NCI Yeast Anticancer Drug Screen. Data for the rad52 strain (AID 147);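 note: 0% = growth of vehicle-treated control cultures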; conditions: S. cerevisiae rad52 mutant growth inhibition, stronger effect = higher value
Method in brief: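 Yeast strain carrying a DNA damage repair alteration was exposed to test compounds. Growth inhibition was measured relative to vehicle-treated controls.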

[2] = NCI Yeast Anticancer Drug Screen. Data for the wt1 strain (AID 149);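 note: 0% = growth of vehicle-treated wt1 cultures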; conditions: S. cerevisiae wt1 strain (SPY 50644) growth inhibition, stronger effect = higher value
Method in brief: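 wt1 strain grown with compound or vehicle; inhibition taken from the growth difference.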

[3] = NCI Yeast Anticancer Drug Screen. Data for the rad50EPP+ strain (AID 151);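 note: 0% = growth of vehicle-treated control cultures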; conditions: S. cerevisiae rad50 mutant strain, stronger effect = higher value
Method in brief: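 Yeast strain carrying rad50 alteration (rad50EPP+) exposed to compounds; growth inhibition measured relative to vehicle-treated controls.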

[4] = NCI Yeast Anticancer Drug Screen. Data for the mgt1 strain (AID 153); conditions: S. cerevisiae mgt1 mutant growth inhibition, stronger effect = higher value
Method in brief: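 Yeast mgt1 strain (DNA repair/cell-cycle alteration panel) exposed to compounds; growth inhibition measured relative to vehicle-treated controls.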

[5] = NCI Yeast Anticancer Drug Screen. Data for the rad50 strain (AID 155);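 note: 0% = growth of vehicle-only cultures of the same strain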; conditions: S. cerevisiae rad50 strain growth inhibition, stronger effect = higher value
Method in brief: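 DNA repair mutant yeast, compound exposure, growth read-out; inhibition is taken relative to vehicle.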

[6] = NCI Yeast Anticancer Drug Screen. Data for the mec2-1 strain (AID 157); conditions: S. cerevisiae mec2-1 strain, stronger effect = higher value
Method in brief: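 mec2-1 yeast strain, carrying an alteration in DNA damage repair or cell cycle control, was exposed to compounds; growth inhibition was measured relative to vehicle-treated controls.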

[7] = NCI Yeast Anticancer Drug Screen. Data for the rad14 strain (AID 159);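 note: 0% = growth of vehicle-treated control cultures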; conditions: S. cerevisiae rad14 strain growth inhibition, stronger effect = higher value
Method in brief: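 DNA repair-defective yeast, compound-exposed; % growth inhibition derived by comparison with vehicle-treated controls.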

[8] = NCI Yeast Anticancer Drug Screen. Data for the sgs1 mgt1 strain (AID 161);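 note: 0% = growth of cultures given vehicle only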; conditions: S. cerevisiae sgs1 mgt1 strain, stronger effect = higher value
Method in brief: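 Percent growth inhibition was derived by comparing compound-exposed mutant yeast with vehicle-exposed cultures. The strain carries alterations in DNA damage repair.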

[9] = NCI Yeast Anticancer Drug Screen. Data for the CLN2oe strain (AID 163);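 note: 0% = growth of vehicle-only control cultures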; conditions: S. cerevisiae CLN2oe strain, stronger effect = higher value
Method in brief: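 Yeast cells carrying a defined cell-cycle control alteration were exposed to test compounds. Growth inhibition was scored against vehicle-treated control cultures.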

[10] = NCI Yeast Anticancer Drug Screen. Data for the bub3 strain (AID 167); conditions: S. cerevisiae bub3 mutant strain, stronger effect = higher value
Method in brief: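 In this screen, a yeast mutant lacking normal mitotic checkpoint function is challenged with compound. Relative growth versus vehicle gives the inhibition value.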

[11] = NCI Yeast Anticancer Drug Screen. Data for the wt2 strain (AID 169);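 note: 0% = growth of vehicle-treated yeast cultures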; conditions: S. cerevisiae wt2 strain growth inhibition, stronger effect = higher value
Method in brief: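 Yeast cells were exposed to test compounds, and growth inhibition was measured relative to vehicle-treated controls.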

[12] = NCI Yeast Anticancer Drug Screen. Data for the mlh1 strain (AID 171);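 note: 0% = growth of vehicle-treated control cultures of the same strain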; conditions: S. cerevisiae mlh1 strain growth inhibition, stronger effect = higher value
Method in brief: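 Yeast carrying a defined genetic alteration in DNA damage repair or cell cycle control were exposed to test compounds. Growth inhibition was measured relative to vehicle-treated controls.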

[13] = NCI Yeast Anticancer Drug Screen. Data for the sgs1 strain (AID 173);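 note: 0% = growth of vehicle-only control cultures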; conditions: S. cerevisiae sgs1 mutant, stronger effect = higher value
Method in brief: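 Yeast mutant strains carrying defined defects in DNA damage repair or cell cycle control were exposed to test compounds. Growth inhibition was scored against vehicle-treated controls.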

[14] = NCI Yeast Anticancer Drug Screen. Data for the mlh1 rad18 strain (AID 175); conditions: S. cerevisiae mlh1 rad18 strain growth inhibition, stronger effect = higher value
Method in brief: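 Growth inhibition of the yeast strain was measured after compound exposure and expressed relative to vehicle-treated controls. The strain carries defined defects in DNA damage repair.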

[15] = NCI Yeast Anticancer Drug Screen. Data for the rad18 strain (AID 177); conditions: S. cerevisiae rad18 mutant growth inhibition, stronger effect = higher value
Method in brief: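 Yeast carrying a defined DNA damage repair alteration were exposed to compounds. Growth inhibition was expressed relative to vehicle-treated controls.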

[16] = NCI Yeast Anticancer Drug Screen. Data for the cln2 rad14 strain (AID 165);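 note: 0% = growth equal to vehicle treated cultures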; conditions: S. cerevisiae cln2 rad14 strain, stronger effect = higher value
Method in brief: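 Yeast carrying cln2 and rad14 alterations (cell cycle control and DNA damage repair) were exposed to compounds. Growth inhibition was measured against vehicle-treated controls.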

[17] = at 5.0 µM (retest, dose inferred, filed as 0.5)
[18] = at 50.0 µM (retest, dose inferred, filed as 5.0)

## C[n+]1c(/C=C/c2ccc(/C=N/NC(=O)c3ccc(C(=O)N/N=C/c4ccc(/C=C/c5cn6ccccc6[n+]5C)cc4)cc3)cc2)cn2ccccc21
[1]; at 1.2 µM
  growth inhibition: 80% (active)
[1]; at 3.7 µM
  growth inhibition: 97% (active)
[1]; at 11.0 µM
  growth inhibition: 97% (active)
[1]; at 33.0 µM
  growth inhibition: 96% (active)
[1]; at 100.0 µM
  growth inhibition: 93% (active)
[2]; at 1.2 µM
  growth inhibition: 25%
[2]; at 3.7 µM
  growth inhibition: 88% (active)
[2]; at 11.0 µM
  growth inhibition: 95% (active)
[2]; at 33.0 µM
  growth inhibition: 97% (active)
[2]; at 100.0 µM
  growth inhibition: 95% (active)
[3]; at 1.2 µM
  growth inhibition: 58%
[3]; at 3.7 µM
  growth inhibition: 97% (active)
[3]; at 11.0 µM
  growth inhibition: 95% (active)
[3]; at 33.0 µM
  growth inhibition: 95% (active)
[3]; at 100.0 µM
  growth inhibition: 91% (active)
[4]; at 1.2 µM
  growth inhibition: 42%
[4]; at 3.7 µM
  growth inhibition: 99% (active)
[4]; at 11.0 µM
  growth inhibition: 99% (active)
[4]; at 33.0 µM
  growth inhibition: 97% (active)
[4]; at 100.0 µM
  growth inhibition: 94% (active)
[5]; at 1.2 µM
  growth inhibition: 87% (active)
[5]; at 3.7 µM
  growth inhibition: 98% (active)
[5]; [17]
  growth inhibition: 79% (active)
[5]; at 11.0 µM
  growth inhibition: 97% (active)
[5]; at 33.0 µM
  growth inhibition: 95% (active)
[5]; [18]
  growth inhibition: 96% (active)
[5]; at 50.0 µM
  growth inhibition: 88.7% (active)
[5]; at 100.0 µM
  growth inhibition: 89% (active)
[6]; at 1.2 µM
  growth inhibition: 62%
[6]; at 3.7 µM
  growth inhibition: 99% (active)
[6]; [17]
  growth inhibition: 92% (active)
[6]; at 11.0 µM
  growth inhibition: 98% (active)
[6]; at 33.0 µM
  growth inhibition: 97% (active)
[6]; [18]
  growth inhibition: 98% (active)
[6]; at 50.0 µM
  growth inhibition: 90.8% (active)
[6]; at 100.0 µM
  growth inhibition: 94% (active)
[7]; at 1.2 µM
  growth inhibition: 62%
[7]; at 3.7 µM
  growth inhibition: 98% (active)
[7]; at 11.0 µM
  growth inhibition: 97% (active)
[7]; at 33.0 µM
  growth inhibition: 97% (active)
[7]; at 100.0 µM
  growth inhibition: 92% (active)
[8]; [17]
  growth inhibition: 64%
[8]; [18]
  growth inhibition: 98% (active)
[8]; at 50.0 µM
  growth inhibition: 85.7% (active)
[9]; at 1.2 µM
  growth inhibition: 47%
[9]; at 3.7 µM
  growth inhibition: 91% (active)
[9]; at 11.0 µM
  growth inhibition: 91% (active)
[9]; at 33.0 µM
  growth inhibition: 95% (active)
[9]; at 100.0 µM
  growth inhibition: 89% (active)
[10]; at 1.2 µM
  growth inhibition: 41%
[10]; at 3.7 µM
  growth inhibition: 98% (active)
[10]; [17]
  growth inhibition: 8%
[10]; at 11.0 µM
  growth inhibition: 98% (active)
[10]; at 33.0 µM
  growth inhibition: 97% (active)
[10]; [18]
  growth inhibition: 4%
[10]; at 50.0 µM
  growth inhibition: 90.9% (active)
[10]; at 100.0 µM
  growth inhibition: 93% (active)
[11]; at 1.2 µM
  growth inhibition: 45%
[11]; at 3.7 µM
  growth inhibition: 98% (active)
[11]; at 11.0 µM
  growth inhibition: 96% (active)
[11]; at 33.0 µM
  growth inhibition: 98% (active)
[11]; at 100.0 µM
  growth inhibition: 97% (active)
[12]; at 1.2 µM
  growth inhibition: 52%
[12]; at 3.7 µM
  growth inhibition: 99% (active)
[12]; at 11.0 µM
  growth inhibition: 98% (active)
[12]; at 33.0 µM
  growth inhibition: 97% (active)
[12]; at 100.0 µM
  growth inhibition: 94% (active)
[13]; at 1.2 µM
  growth inhibition: 56%
[13]; at 3.7 µM
  growth inhibition: 98% (active)
[13]; at 11.0 µM
  growth inhibition: 99% (active)
[13]; at 33.0 µM
  growth inhibition: 98% (active)
[13]; at 100.0 µM
  growth inhibition: 95% (active)
[14]; [17]
  growth inhibition: 90% (active)
[14]; [18]
  growth inhibition: 98% (active)
[14]; at 50.0 µM
  growth inhibition: 91.7% (active)
[15]; at 1.2 µM
  growth inhibition: 46%
[15]; at 3.7 µM
  growth inhibition: 98% (active)
[15]; at 11.0 µM
  growth inhibition: 95% (active)
[15]; at 33.0 µM
  growth inhibition: 96% (active)
[15]; at 100.0 µM
  growth inhibition: 93% (active)

## O=C1c2cccc3cccc(c23)C(=O)N1O
[1]; at 1.2 µM
  growth inhibition: -3%
[1]; at 3.7 µM
  growth inhibition: 3%
[1]; at 11.0 µM
  growth inhibition: 1%
[1]; at 33.0 µM
  growth inhibition: 24%
[1]; at 100.0 µM
  growth inhibition: 84% (active)
[2]; at 1.2 µM
  growth inhibition: 3%
[2]; at 3.7 µM
  growth inhibition: -1%
[2]; at 11.0 µM
  growth inhibition: 7%
[2]; at 33.0 µM
  growth inhibition: 24%
[2]; at 100.0 µM
  growth inhibition: 86% (active)
[3]; at 1.2 µM
  growth inhibition: -3%
[3]; at 3.7 µM
  growth inhibition: -2%
[3]; at 11.0 µM
  growth inhibition: -1%
[3]; at 33.0 µM
  growth inhibition: 28%
[3]; at 100.0 µM
  growth inhibition: 89% (active)
[4]; at 1.2 µM
  growth inhibition: -8%
[4]; at 3.7 µM
  growth inhibition: 4%
[4]; at 11.0 µM
  growth inhibition: 23%
[4]; at 33.0 µM
  growth inhibition: 81% (active)
[4]; at 100.0 µM
  growth inhibition: 95% (active)
[5]; at 1.2 µM
  growth inhibition: 9%
[5]; at 3.7 µM
  growth inhibition: 13%
[5]; [17]
  growth inhibition: 13%
[5]; at 11.0 µM
  growth inhibition: 13%
[5]; at 33.0 µM
  growth inhibition: 54%
[5]; [18]
  growth inhibition: 99% (active)
[5]; at 50.0 µM
  growth inhibition: 84.4% (active)
[5]; at 100.0 µM
  growth inhibition: 89% (active)
[6]; at 1.2 µM
  growth inhibition: 5%
[6]; at 3.7 µM
  growth inhibition: -5%
[6]; [17]
  growth inhibition: 33%
[6]; at 11.0 µM
  growth inhibition: 4%
[6]; at 33.0 µM
  growth inhibition: 36%
[6]; [18]
  growth inhibition: 98% (active)
[6]; at 50.0 µM
  growth inhibition: 87.3% (active)
[6]; at 100.0 µM
  growth inhibition: 94% (active)
[7]; at 1.2 µM
  growth inhibition: 16%
[7]; at 3.7 µM
  growth inhibition: 13%
[7]; at 11.0 µM
  growth inhibition: 46%
[7]; at 33.0 µM
  growth inhibition: 92% (active)
[7]; at 100.0 µM
  growth inhibition: 97% (active)
[8]; [17]
  growth inhibition: 90% (active)
[8]; [18]
  growth inhibition: 98% (active)
[8]; at 50.0 µM
  growth inhibition: 90.3% (active)
[16]; [17]
  growth inhibition: 71% (active)
[16]; [18]
  growth inhibition: 98% (active)
[16]; at 50.0 µM
  growth inhibition: 47.1%
[10]; at 1.2 µM
  growth inhibition: 4%
[10]; at 3.7 µM
  growth inhibition: 18%
[10]; [17]
  growth inhibition: 93% (active)
[10]; at 11.0 µM
  growth inhibition: 83% (active)
[10]; at 33.0 µM
  growth inhibition: 97% (active)
[10]; [18]
  growth inhibition: 98% (active)
[10]; at 50.0 µM
  growth inhibition: 83.3% (active)
[10]; at 100.0 µM
  growth inhibition: 98% (active)
[11]; at 1.2 µM
  growth inhibition: 3%
[11]; at 3.7 µM
  growth inhibition: 17%
[11]; at 11.0 µM
  growth inhibition: 92% (active)
[11]; at 33.0 µM
  growth inhibition: 98% (active)
[11]; at 100.0 µM
  growth inhibition: 99% (active)
[12]; at 1.2 µM
  growth inhibition: -11%
[12]; at 3.7 µM
  growth inhibition: -10%
[12]; at 11.0 µM
  growth inhibition: 0%
[12]; at 33.0 µM
  growth inhibition: 57%
[12]; at 100.0 µM
  growth inhibition: 90% (active)
[13]; at 1.2 µM
  growth inhibition: 14%
[13]; at 3.7 µM
  growth inhibition: 8%
[13]; at 11.0 µM
  growth inhibition: 19%
[13]; at 33.0 µM
  growth inhibition: 67%
[13]; at 100.0 µM
  growth inhibition: 91% (active)
[14]; [17]
  growth inhibition: 23%
[14]; [18]
  growth inhibition: 99% (active)
[14]; at 50.0 µM
  growth inhibition: 86.4% (active)
[15]; at 1.2 µM
  growth inhibition: 6%
[15]; at 3.7 µM
  growth inhibition: 3%
[15]; at 11.0 µM
  growth inhibition: 13%
[15]; at 33.0 µM
  growth inhibition: 41%
[15]; at 100.0 µM
  growth inhibition: 81% (active)
